Results from article PMC5540273 (PLoS ONE, 2017).

Each compound was assayed on FLT3-autoinhibited. Conditions: concentration: 1 μM,replicates: in singlicate; n = 1.
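Note: KINOMEscan kinase panel screen.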

Row | SMILES | %Inh [%]
1 | COc1ccc(Nc2nccc(N3CCC(NC(=O)c4cccc(C#N)c4)C3)n2)cc1 (stereo not drawn) [GSK1379730] | 0
2 | C[C@@H](Oc1cc(-n2cnc3cc(-c4cnn(C)c4)ccc32)sc1C(N)=O)c1ccccc1Cl [GSK580432] | 28
3 | O=C(Nc1n[nH]c2cc(-c3ccco3)ccc12)C1CC1 [SB-737447] | 4
4 | COC(=O)Nc1nc2cc(Oc3ccc(NC(=O)Nc4cc(C(F)(F)F)ccc4Cl)cc3)ccc2[nH]1.Cl [GW697465] | 0
5 | Cc1cccc2c(-c3ccncc3)c(-c3ccc(F)cc3)nn12.Cl [GW461487] | 0
6 | O=c1[nH]cc(-c2ccc(O)cc2)c2sc(-c3ccncc3)cc12 [GSK1033723] | 0
7 | COc1cccc(CNC(=O)NC2CCN(c3ccnc(Nc4cc(OC)c(OC)c(OC)c4)n3)C2)c1 (stereo not drawn) [GSK1379765] | 14
8 | COc1cccc(OC)c1C(=O)Nc1cccc(-c2nn3ccccc3c2-c2ccnc(Nc3cccc(F)c3)n2)c1 [GSK361065] | 0
9 | CC(=O)Nc1nc2cnc(Nc3cc(NC(=O)c4cccc(CC(C)(C)C#N)c4)ccc3C)nc2s1 | 0
10 | CC(C)S(=O)(=O)N1CCN(Cc2ccc3c(c2)nc(NC(=O)c2ccsc2)n3C[C@H](O)c2ccccc2)CC1 [GW635815] | 90.4
11 | Cc1ccc(Nc2ccnc(Nc3ccc4c(c3)CS(=O)(=O)C4)n2)cc1O.Cl [GW579362] | 92.7
12 | Cc1nnc(-c2ccc3occ(-c4ccc(S(C)=O)cc4)c3n2)o1 (stereo not drawn) | 0
